BRCT inh red – inhibitors of human BRCA1 BRCT-phosphoprotein interaction (red fluorophore); BRCT-phosphopeptide binding, red fluorescence polarization; Potency, µM (series often up to 76.9 µM), actives largely listed as inhibitors; 0.03% of 75,000 active
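Fluorescence polarization: 100 nM His-tagged BRCA1 BRCT with 100 nM TAMRA-labelled phospho-BACH1 decapeptide, phosphate buffer pH 7.3 with 150 mM NaCl, DTT, 0.01% Tween 20; 12 min RT. Binding inhibition seen as FP decrease.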
Hsp90 Hop PPI – changes Hsp90-Hop TPR2A binding signal, up or down. AlphaScreen TPR2A-His6 binding biotin-Hsp90 C-terminal peptide. Potency, µM (titrated, usually from 57 µM). 0.44% of 71,000 active; active = well fitted curve in either direction with a large enough effect; inconclusive = small, poorly fitted or top-dose-only effect, or another doubt
DNA Pol III inh – inhibitors of bacterial DNA polymerase III holoenzyme. AID 603. reconstituted DNA polymerase III holoenzyme replication, biochemical. Potency, µM (top dose mostly 57.1 µM). 0.25% of 71,000 active
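Reconstituted *E. coli* holoenzyme (0.35 nM Pol III, 1 nM beta, 154 nM SSB, 2 nM primase) was preincubated with compound for 15 min at RT. Synthesis on 1.4 nM ssM13Gori ran 35 min, then was stopped with PicoGreen/EDTA and read as dsDNA fluorescence.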
TsaE inh – inhibitors of E. coli YjeE (TsaE). Potency, µM. purified YjeE enzyme, qHTS inhibition assay. P0AF67. 0.05% of 71,000 active. AID 605
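Purified YjeE (10 uM) with BODIPY Texas Red-labeled ADP probe (2 uM); compounds pin-transferred, 15 min at room temperature. Binding inhibition read as decreased fluorescence polarization; ADP titration as control.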
Tau fil binding – binders of human tau filaments. recombinant tau filaments, thioflavin S fluorescence, 15 h; filaments grown with octadecylsulfate alongside compound. Potency, µM (series often up to 57.1 µM). 2% of 71,000 active. AID 596;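 also: actives lower thioflavin S fluorescence by blocking filaments or displacing dye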
Target sequence (P10636 whole entry, looked up): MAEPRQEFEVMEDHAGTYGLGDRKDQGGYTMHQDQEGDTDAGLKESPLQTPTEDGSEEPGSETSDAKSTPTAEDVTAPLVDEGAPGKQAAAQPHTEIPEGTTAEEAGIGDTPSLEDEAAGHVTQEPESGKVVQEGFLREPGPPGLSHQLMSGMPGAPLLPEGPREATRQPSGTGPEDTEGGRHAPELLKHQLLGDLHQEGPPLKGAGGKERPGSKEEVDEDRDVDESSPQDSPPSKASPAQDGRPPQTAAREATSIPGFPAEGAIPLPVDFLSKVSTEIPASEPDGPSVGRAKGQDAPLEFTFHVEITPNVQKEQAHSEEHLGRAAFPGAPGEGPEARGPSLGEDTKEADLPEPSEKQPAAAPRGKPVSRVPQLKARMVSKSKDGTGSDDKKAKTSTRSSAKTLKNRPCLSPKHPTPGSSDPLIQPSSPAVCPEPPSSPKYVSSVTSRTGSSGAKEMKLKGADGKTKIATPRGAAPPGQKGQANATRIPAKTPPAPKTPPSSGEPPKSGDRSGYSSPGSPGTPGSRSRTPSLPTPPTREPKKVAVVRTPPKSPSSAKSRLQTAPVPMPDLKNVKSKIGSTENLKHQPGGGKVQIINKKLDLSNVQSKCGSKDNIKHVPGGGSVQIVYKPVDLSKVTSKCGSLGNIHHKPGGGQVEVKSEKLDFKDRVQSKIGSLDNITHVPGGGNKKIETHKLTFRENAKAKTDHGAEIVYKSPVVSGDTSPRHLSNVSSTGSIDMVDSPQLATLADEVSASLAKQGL
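Tau 2 uM in ThS buffer dispensed; compound added; 60 uM ODS added (finals 1 uM tau, 30 uM ODS); 15 h 37 C; fluor ex450/em510.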
BRCT inh green – inhibitors of human BRCA1 BRCT-phosphoprotein interaction (green fluorophore) | Potency, µM (highest dose often 76.9 µM), actives largely listed as inhibitors | 0.05% of 75,000 active | P38398 | BRCA1 BRCT-phosphopeptide binding, green fluorescence polarization
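Fluorescence polarization: His-tagged BRCT (~35 kDa BRCA1 C-terminus, 250 nM) bound to 100 nM fluorescein-labeled phosphorylated 10-aa BACH1 peptide, pH 7.3 phosphate buffer with DTT and Tween 20. Compounds incubated 12 min at room temperature; inhibition read as lowered polarization.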
Numbers stand for hits; . = inactive; ? = inconclusive; / = no result shown; [ ] = another dose, or the depositor's remark. Shown are actives, neighbours in structure and some others; about 2.4% of the full set was active somewhere. Unless noted, calls follow the shape of the dose curve; as a rule, active = well fitted curve in the direction sought with a large enough effect; inconclusive = small, poorly fitted or top-dose-only effect, or another doubt; inactive = no such curve, though single readings can be large; an effect the other way counts as inactive or inconclusive.

SMILES | BRCT inh red | Hsp90 Hop PPI | DNA Pol III inh | TsaE inh | Tau fil binding | BRCT inh green
OCCN1CCN(C(=S)c2ccc(Cl)c(Cl)c2)CC1 | . | ? | . | . | . | .
Cc1cc(C)nc(SCC(=O)c2cc3ccccc3oc2=O)n1 | . | . | . | . | . | .
CCOc1nc2cccc(C(=O)OC(C)OC(=O)OC3CCCCC3)c2n1Cc1ccc(-c2ccccc2-c2nn[nH]n2)cc1 (stereo unspecified) | . | / | / | / | / | .[3.08 µM]
CN1CCN(c2ccc(NC(=O)c3cccc(OCc4ccccc4)c3)cc2)CC1 | . | . | . | . | 7.94µM | .
N#CC(C(=O)OCc1ccccc1)c1nc2ccccc2nc1N1CCOCC1 (stereo unspecified) | . | . | . | . | 2µM | .
C=C1CCC2C(CC2(C)C)C(=C)CC/C1=N/O (stereo unspecified) | . | / | / | / | / | .
N=c1c(C(=O)NCc2ccco2)cc2c(=O)n3ccccc3nc2n1Cc1ccc(Cl)cc1 | . | . | . | . | 3.2µM | .
Oc1c(/C=N/c2ncn[nH]2)ccc2ccccc12 | . | . | . | . | 12.6µM | .
Cc1nc2ccc(Cl)cc2nc(C)/c1=N\O | . | . | . | . | 12.6µM | .
O=c1c(O)c(-c2ccc(O)c(O)c2)oc2ccccc12 | . | . | ? | . | ? | .
N=c1c(C(=O)NCc2ccco2)cc2c(=O)n3ccccc3nc2n1Cc1ccccc1 | . | . | . | . | ? | .
C[C@]12C=CC(=O)C=C1CC[C@@H]1[C@H]3C[C@@H](O)[C@](O)(C(=O)CO)[C@@]3(C)C[C@H](O)[C@]12F | . | . | . | . | . | .
O=S(=O)(c1ccccc1)N1CCC2(CC1)CN(Cc1ccccc1)C2 | . | . | . | . | . | .
O=C(COC(=O)c1cc(-c2ccco2)nc2ccccc12)NCc1ccc2c(c1)OCO2 | . | . | . | . | 12.6µM | .
Nc1ccc2nn(-c3cccc4ccccc34)nc2c1 | . | / | / | / | / | .
O=C1c2c(O)ccc([N+](=O)[O-])c2C(=O)c2c([N+](=O)[O-])ccc(O)c21 | . | ? | . | . | 0.2µM | .
O=c1c(-c2ccccc2)nc2cnc(Oc3ccccc3)nc2n1C[C@H]1CCCO1 | . | . | . | . | . | .
O=C1C(CCC(O)c2ccc(F)cc2)C(c2ccc(O)cc2)N1c1ccc(F)cc1 (stereo unspecified) | . | / | / | / | / | .[3.08 µM]
COc1ccc(C(=O)N2CCC[C@@]3(CCN(CC(C)C)C3)C2)cc1 | . | . | . | . | . | .
CC(C)NC(=O)N1CCC2(CC1)CCN(C(=O)c1ccco1)CC2 | . | . | . | . | . | .
CCOC(=O)CCN1C(=O)[C@H]2[C@H]3[C@H](O)[C@H](O)C/C(=N/OC[C@@H](O)COCc4ccco4)[C@@H]3CC[C@@H]2C1=O | .[15.4 µM] | / | / | / | / | .[15.4 µM]
CCC(C)C(=O)OC1CC(O)C=C2C=CC(C)C(CCC(O)CC(O)CC(=O)O)C21 (stereo unspecified) | . | / | / | / | / | .[3.08 µM]
CCOC(=O)c1sc2nc(N3CCOCC3)c3c(c2c1N)CCN(C)C3 | . | . | . | . | 7.94µM | .
Cc1cccc(N2CCN(C(=O)C3CCN(S(=O)(=O)c4cccc5cccnc45)CC3)CC2C)c1 (stereo unspecified) | . | . | . | . | . | .
COc1ncc2nc(-c3cccs3)c(=O)n(Cc3ccc(F)cc3)c2n1 | . | . | . | . | . | .
SMILES | BRCT inh red | Hsp90 Hop PPI | DNA Pol III inh | TsaE inh | Tau fil binding | BRCT inh green
COc1ccc(N2Cc3cccc(C(=O)O)c3C2=O)cc1 | . | . | 15.8µM | . | . | .
Oc1ccc(N=Cc2ccc(O)c(O)c2)cc1 | . | . | . | ? | 6.3µM | .
Cc1cccc(C)c1NC(=O)Cn1cnc2c(=O)n(C)c(=O)n(C)c21 | . | . | . | . | . | .
CC1=C(C(=O)Nc2cc(-c3cccc(F)c3)[nH]n2)C2(CCCCC2)OC1=O | . | . | . | . | 12.6µM | .
COc1nc(C#N)nc(N(C)C)n1 | . | . | . | . | 12.6µM | .
CNc1ccc([N+](=O)[O-])cc1 | . | . | . | ? | . | .
CN1CC[C@@]2(CCCN(S(=O)(=O)c3ccccc3)C2)C1 | . | . | . | . | . | .

High-throughput results as filed in PubChem BioAssay.
